About 79,000 compounds went through this panel and 15% of them were active in at least one assay; those are over-represented in the sample as a whole. Activity calls are given as the source filed them. Cut-off read from the data, not from the text of the source: active = growth inhibition above about 70%; inactive = the rest.
Experiments:
[1] = NCI Yeast Anticancer Drug Screen. Data for the wt1 strain (AID 149);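 note: 0% = growth of vehicle-treated wt1 cultures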; conditions: S. cerevisiae wt1 strain (SPY 50644) growth inhibition, active compounds read high
Procedure, shortened: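 The wt1 strain was treated with compounds, and growth was compared with vehicle-treated cultures to give inhibition.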

[2] = NCI Yeast Anticancer Drug Screen. Data for the mgt1 strain (AID 153); conditions: S. cerevisiae mgt1 mutant growth inhibition, active compounds read high
Procedure, shortened: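 Read-out: yeast growth inhibition vs vehicle control. Strain mgt1, drawn from a panel altered in DNA damage repair or cell cycle control.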

[3] = NCI Yeast Anticancer Drug Screen. Data for the rad50 strain (AID 155);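 note: 0% = growth of vehicle-only cultures of the same strain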; conditions: S. cerevisiae rad50 strain growth inhibition, active compounds read high
Procedure, shortened: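 Cells are treated with compound, grown, and their growth is then scored against vehicle-only cultures of the same repair-deficient yeast strain.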

[4] = NCI Yeast Anticancer Drug Screen. Data for the mec2-1 strain (AID 157); conditions: S. cerevisiae mec2-1 strain, active compounds read high
Procedure, shortened: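 Cells of the genetically defined mec2-1 yeast strain are incubated with test compound. Inhibition of growth is calculated against vehicle-treated controls.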

[5] = NCI Yeast Anticancer Drug Screen. Data for the rad14 strain (AID 159);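 note: 0% = growth of vehicle-treated control cultures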; conditions: S. cerevisiae rad14 strain growth inhibition, active compounds read high
Procedure, shortened: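 Readout: yeast growth inhibition, referenced to vehicle-only cultures. Strain bears a defined alteration in DNA damage repair.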

[6] = NCI Yeast Anticancer Drug Screen. Data for the sgs1 mgt1 strain (AID 161);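 note: 0% = growth of cultures given vehicle only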; conditions: S. cerevisiae sgs1 mgt1 strain, active compounds read high
Procedure, shortened: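 Read-out: growth inhibition vs vehicle controls. Cells: mutant yeast strain deficient in DNA damage repair.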

[7] = NCI Yeast Anticancer Drug Screen. Data for the CLN2oe strain (AID 163);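 note: 0% = growth of vehicle-only control cultures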; conditions: S. cerevisiae CLN2oe strain, active compounds read high
Procedure, shortened: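 Strain altered in cell-cycle control, incubated with compound; growth compared to solvent-treated controls.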

[8] = NCI Yeast Anticancer Drug Screen. Data for the cln2 rad14 strain (AID 165);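 note: 0% = growth equal to vehicle treated cultures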; conditions: S. cerevisiae cln2 rad14 strain, active compounds read high
Procedure, shortened: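 The screen exposed genetically defined yeast (cln2 rad14) to test compounds and scored growth inhibition relative to vehicle-treated controls.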

[9] = NCI Yeast Anticancer Drug Screen. Data for the bub3 strain (AID 167); conditions: S. cerevisiae bub3 mutant strain, active compounds read high
Procedure, shortened: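 Part of a panel of yeast mutants defective in DNA damage repair or cell cycle regulation. Each strain is grown with compound, and inhibition is calculated relative to solvent-treated cultures.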

[10] = NCI Yeast Anticancer Drug Screen. Data for the wt2 strain (AID 169);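 note: 0% = growth of vehicle-treated yeast cultures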; conditions: S. cerevisiae wt2 strain growth inhibition, active compounds read high
Procedure, shortened: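 Steps: yeast strain treated with compound; growth recorded; inhibition calculated relative to cultures given vehicle alone.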

[11] = NCI Yeast Anticancer Drug Screen. Data for the mlh1 strain (AID 171);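 note: 0% = growth of vehicle-treated control cultures of the same strain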; conditions: S. cerevisiae mlh1 strain growth inhibition, active compounds read high
Procedure, shortened: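 Yeast screen: mutant strain plus compound, growth scored against vehicle control wells.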

[12] = NCI Yeast Anticancer Drug Screen. Data for the sgs1 strain (AID 173);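 note: 0% = growth of vehicle-only control cultures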; conditions: S. cerevisiae sgs1 mutant, active compounds read high
Procedure, shortened: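 Inhibition of yeast growth served as the measure. The mutant strain was treated with each compound, and growth was normalised to cultures receiving vehicle alone.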

[13] = NCI Yeast Anticancer Drug Screen. Data for the mlh1 rad18 strain (AID 175); conditions: S. cerevisiae mlh1 rad18 strain growth inhibition, active compounds read high
Procedure, shortened: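 Compound-treated yeast growth, normalised to vehicle controls. Strain bears defined DNA repair mutations.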

[14] = NCI Yeast Anticancer Drug Screen. Data for the rad18 strain (AID 177); conditions: S. cerevisiae rad18 mutant growth inhibition, active compounds read high
Procedure, shortened: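 Inhibition values reflect reduced yeast growth compared with vehicle-treated controls, using a strain engineered with a DNA damage repair defect.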

[15] = at 5.0 µM (retest, dose inferred, filed as 0.5)
[16] = at 50.0 µM (retest, dose inferred, filed as 5.0)

Measured: growth inhibition

CCN(CCCl)c1cc(CN(C)C)cc(NC(=O)c2ccc(C(=O)Nc3cc(CN(C)C)cc(N(CC)CCCl)c3)cc2)c1
inactive: [1]; at 1.2 µM 9% | [1]; at 3.7 µM 20% | [1]; at 11.0 µM 9% | [1]; at 33.0 µM 8% | [1]; at 100.0 µM 40% | [2]; at 1.2 µM 5% | [2]; at 3.7 µM 3% | [2]; at 11.0 µM -6% | [2]; at 33.0 µM 10% | [3]; at 1.2 µM 3% | [3]; at 3.7 µM 11% | [3]; [15] 36% | [3]; at 11.0 µM 4% | [3]; at 33.0 µM 58% | [4]; at 1.2 µM -8% | [4]; at 3.7 µM 1% | [4]; [15] 26% | [4]; at 11.0 µM -9% | [4]; at 33.0 µM 8% | [4]; at 50.0 µM 37.5% | [5]; at 1.2 µM -11% | [5]; at 3.7 µM -13% | [5]; at 11.0 µM -6% | [5]; at 33.0 µM 56% | [6]; [15] 39% | [6]; at 50.0 µM 65.2% | [7]; at 1.2 µM 15% | [7]; at 3.7 µM 14% | [7]; at 11.0 µM 17% | [7]; at 33.0 µM 27% | [7]; at 100.0 µM 47% | [8]; [15] 6% | [8]; [16] 58% | [8]; at 50.0 µM 35% | [9]; at 1.2 µM -30% | [9]; at 3.7 µM -28% | [9]; [15] 32% | [9]; at 11.0 µM -14% | [9]; at 33.0 µM -22% | [9]; at 50.0 µM -8.9% | [10]; at 1.2 µM -12% | [10]; at 3.7 µM -19% | [10]; at 11.0 µM -16% | [10]; at 33.0 µM 3% | [11]; at 1.2 µM -6% | [11]; at 3.7 µM -6% | [11]; at 11.0 µM -9% | [11]; at 33.0 µM 28% | [12]; at 1.2 µM 5% | [12]; at 3.7 µM 3% | [12]; at 11.0 µM 7% | [12]; at 33.0 µM 65% | [14]; at 1.2 µM 3% | [14]; at 3.7 µM 57%
active: [2]; at 100.0 µM 89% | [3]; [16] 93% | [3]; at 50.0 µM 73.5% | [3]; at 100.0 µM 96% | [4]; [16] 95% | [4]; at 100.0 µM 90% | [5]; at 100.0 µM 96% | [6]; [16] 97% | [9]; [16] 97% | [9]; at 100.0 µM 75% | [10]; at 100.0 µM 89% | [11]; at 100.0 µM 90% | [12]; at 100.0 µM 94% | [13]; [15] 71% | [13]; [16] 98% | [13]; at 50.0 µM 91.7% | [14]; at 11.0 µM 85% | [14]; at 33.0 µM 90% | [14]; at 100.0 µM 97%

Br[C](Br)(Br)[Hg][c]1ccccc1
active: [3]; [15] 99% | [3]; [16] 98% | [3]; at 50.0 µM 87.3% | [4]; [15] 100% | [4]; [16] 99% | [4]; at 50.0 µM 89.8% | [6]; [15] 100% | [6]; [16] 99% | [6]; at 50.0 µM 90% | [8]; [15] 99% | [8]; [16] 98% | [8]; at 50.0 µM 89.3% | [9]; [15] 100% | [9]; [16] 99% | [9]; at 50.0 µM 89.1% | [13]; [15] 99% | [13]; [16] 98%

c1ccc2c(NCCCCCCNc3c4ccccc4nc4ccccc34)c3ccccc3nc2c1
active: [3]; [16] 89% | [3]; at 50.0 µM 75.4% | [4]; [16] 80% | [4]; at 50.0 µM 73.5% | [6]; [16] 83% | [9]; [16] 88% | [9]; at 50.0 µM 73.1% | [13]; [16] 83%
inactive: [3]; [15] 68% | [4]; [15] 43% | [6]; [15] 54% | [6]; at 50.0 µM 61.5% | [8]; [15] 20% | [8]; [16] 57% | [8]; at 50.0 µM 8.4% | [9]; [15] 56% | [13]; [15] 61%

CC(C)COP(=O)(OCC(C)C)C(=O)Nc1ccc(Cl)cc1
active: [3]; [16] 80% | [6]; [16] 89% | [13]; [16] 79%
inactive: [3]; [15] -1% | [3]; at 50.0 µM 57.1% | [4]; [15] -19% | [4]; [16] 44% | [4]; at 50.0 µM 15.2% | [6]; [15] 11% | [6]; at 50.0 µM 24.9% | [8]; [15] 9% | [8]; [16] 49% | [8]; at 50.0 µM 22.6% | [9]; [15] -2% | [9]; [16] 58% | [9]; at 50.0 µM 25.1% | [13]; [15] 2% | [13]; at 50.0 µM 33.6%

[I][Hg][I].c1ccc(N=P(c2ccccc2)(c2ccccc2)c2ccccc2)cc1
active: [3]; [15] 99% | [3]; [16] 99% | [3]; at 50.0 µM 99.3% | [4]; [15] 100% | [4]; [16] 100% | [4]; at 50.0 µM 99.6% | [6]; [15] 100% | [6]; [16] 99% | [6]; at 50.0 µM 99.6% | [8]; [15] 99% | [8]; [16] 99% | [8]; at 50.0 µM 98.7% | [9]; [15] 99% | [9]; [16] 99% | [9]; at 50.0 µM 99.3% | [13]; [15] 99% | [13]; [16] 99% | [13]; at 50.0 µM 99.3%

C(=C/P(c1ccccc1)c1ccccc1)/P(c1ccccc1)c1ccccc1.C(=CP(c1ccccc1)c1ccccc1)P(c1ccccc1)c1ccccc1.[Pt]
inactive: [3]; [15] 61% | [4]; [15] 38% | [6]; [15] 33% | [8]; [15] 36% | [9]; [15] 56% | [13]; [15] 41%
active: [3]; [16] 78% | [3]; at 50.0 µM 84.4% | [4]; [16] 92% | [4]; at 50.0 µM 90% | [6]; [16] 92% | [6]; at 50.0 µM 82.7% | [8]; [16] 82% | [8]; at 50.0 µM 86.2% | [9]; [16] 89% | [9]; at 50.0 µM 86.8% | [13]; [16] 91% | [13]; at 50.0 µM 83.4%
